From PubChem BioAssay (EPA / NIEHS)
Activity calls are given as the source filed them. Rule for the calls: active = hit-call score of the fitted dose curve at least 0.9, where 1 is the maximum; inactive = score below 0.9.

What was measured:
[1] = ATG_CRE_CIS: Attagene CIS-FACTORIAL HepG2 Assay for human cAMP Responsive Element (CRE) binding protein 3 (AID 2282926); conditions: HepG2 CRE cis-reporter, Attagene multiplexed mRNA; actives raise or lower the signal
Procedure, shortened: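 Capillary electrophoresis of 6-FAM-labelled, HpaI-digested PCR products quantified reporter transcripts. These came from HepG2 transiently transfected with cis-element reporters and exposed to test chemicals for 24 hours, with DMSO defining baseline activity.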

[2] = molecular target: CCAAT/enhancer-binding protein beta (Homo sapiens) (UniProt P17676); assay: ATG_C_EBP_CIS: Attagene CIS-FACTORIAL HepG2 Assay for human CCAAT/Enhancer Binding Protein (C/EBP) beta (AID 2282927); conditions: HepG2 Attagene cis-factorial transcription factor reporter; actives raise or lower the signal
Chain of CCAAT/enhancer-binding protein beta (Homo sapiens) (P17676 whole entry, looked up): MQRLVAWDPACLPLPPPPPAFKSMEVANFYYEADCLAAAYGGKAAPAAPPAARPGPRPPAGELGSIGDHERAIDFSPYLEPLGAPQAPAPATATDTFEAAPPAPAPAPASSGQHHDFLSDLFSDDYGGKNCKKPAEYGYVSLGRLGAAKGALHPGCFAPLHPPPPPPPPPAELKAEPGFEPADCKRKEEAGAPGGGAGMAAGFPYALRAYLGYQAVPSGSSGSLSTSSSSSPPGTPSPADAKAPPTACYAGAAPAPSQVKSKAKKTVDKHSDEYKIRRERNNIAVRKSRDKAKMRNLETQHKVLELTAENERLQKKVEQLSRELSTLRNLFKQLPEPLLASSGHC
Procedure, shortened: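 Following a 24 h incubation with test chemical, transfected HepG2 cells yielded RNA whose reporter transcripts were quantified by RT-PCR and fluorescent capillary electrophoresis, with DMSO serving as baseline for bidirectional fitting.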

[3] = ATG_CMV_CIS: Attagene CIS-FACTORIAL HepG2 Assay for human CMV (Internal Marker) (AID 2282928); conditions: HepG2 CMV promoter reporter, transcription factor profiling; actives raise or lower the signal;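 note: endpoint acts as a background internal control marker rather than a target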
Procedure, shortened: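 24 h chemical treatment, HepG2 with transient multi-reporter transfection; RNA → oligo(dT) RT → PCR → 6-FAM extension → HpaI digest → CE fluorescence. Bidirectional fit, DMSO negative control.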

[4] = ATG_DR4_LXR_CIS: Attagene CIS-FACTORIAL HepG2 Assay for human Liver X Receptor (LXR), DR4 submotif (AID 2282929); conditions: HepG2 Attagene DR4 cis-reporter, mRNA transcription; actives raise or lower the signal
Procedure, shortened: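 Transiently transfected HepG2 liver cells; cis-regulated reporters; 24 h dosing. RT-PCR plus CE read-out of reporter mRNA. DMSO baseline, bidirectional curve fitting.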

[5] = molecular target: Aryl hydrocarbon receptor (Homo sapiens) (UniProt P35869); assay: ATG_Ahr_CIS: Attagene CIS-FACTORIAL HepG2 Assay for human Aryl Hydrocarbon Receptor (Ahr) (AID 2282930); conditions: HepG2 AhR cis-factorial reporter transcription; actives raise or lower the signal
Chain of Aryl hydrocarbon receptor (Homo sapiens) (P35869 whole entry, looked up): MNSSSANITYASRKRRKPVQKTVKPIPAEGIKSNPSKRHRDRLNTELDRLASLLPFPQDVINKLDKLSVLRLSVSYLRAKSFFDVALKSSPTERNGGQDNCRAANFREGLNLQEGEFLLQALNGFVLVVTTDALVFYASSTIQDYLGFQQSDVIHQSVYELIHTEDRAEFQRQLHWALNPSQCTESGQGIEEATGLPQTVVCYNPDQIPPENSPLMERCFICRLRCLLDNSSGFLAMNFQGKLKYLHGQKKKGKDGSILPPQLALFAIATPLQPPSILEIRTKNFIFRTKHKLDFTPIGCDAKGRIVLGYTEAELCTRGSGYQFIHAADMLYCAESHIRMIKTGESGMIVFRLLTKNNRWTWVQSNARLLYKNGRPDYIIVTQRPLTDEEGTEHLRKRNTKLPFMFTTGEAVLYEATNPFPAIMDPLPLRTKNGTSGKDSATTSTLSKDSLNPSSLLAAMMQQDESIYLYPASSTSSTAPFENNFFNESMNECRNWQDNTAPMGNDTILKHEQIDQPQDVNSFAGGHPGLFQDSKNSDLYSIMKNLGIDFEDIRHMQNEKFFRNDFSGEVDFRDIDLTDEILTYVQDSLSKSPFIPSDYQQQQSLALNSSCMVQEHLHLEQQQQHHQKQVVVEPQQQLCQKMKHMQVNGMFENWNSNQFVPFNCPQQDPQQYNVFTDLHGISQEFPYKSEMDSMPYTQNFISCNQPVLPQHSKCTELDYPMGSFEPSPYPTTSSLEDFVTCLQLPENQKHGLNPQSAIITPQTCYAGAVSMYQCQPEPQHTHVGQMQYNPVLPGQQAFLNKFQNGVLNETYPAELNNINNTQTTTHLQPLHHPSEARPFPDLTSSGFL
Procedure, shortened: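 Values derive from bidirectional fitting against DMSO negative control. Underlying signal: cis-element reporter mRNA in transiently transfected HepG2, harvested 24 h post-dose and measured by RT-PCR plus capillary electrophoresis.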

[6] = ATG_AP_1_CIS: Attagene CIS-FACTORIAL HepG2 Assay for human Activator Protein 1 (AP-1) (AID 2282931); conditions: HepG2 Attagene cis-factorial AP-1 reporter mRNA; actives raise or lower the signal
Procedure, shortened: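 We transfected HepG2 cells transiently with a set of cis-regulated reporter transcription units, dosed them for 24 h, and quantified reporter mRNA via RT-PCR and capillary electrophoresis, scoring gain or loss of signal relative to DMSO.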

[7] = ATG_AP_2_CIS: Attagene CIS-FACTORIAL HepG2 Assay for human Activator Protein 2 (AP-2) (AID 2282932); conditions: HepG2 AP-2 cis-reporter, Attagene transcription factor profiling; actives raise or lower the signal
Procedure, shortened: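 Cells (HepG2) transfected with promoter-driven reporter constructs, treated 24 h. Total RNA reverse-transcribed, reporter cDNA PCR-amplified, FAM-labelled by primer extension, digested, resolved by capillary electrophoresis. Activity fitted both directions versus DMSO.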

[8] = ATG_BRE_CIS: Attagene CIS-FACTORIAL HepG2 Assay for human Bone Morphogenetic Protein (BMP) Response Element (BRE) (AID 2282933); conditions: HepG2 BMP response element reporter, Attagene transcription factor profiling; actives raise or lower the signal
Procedure, shortened: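 Multiplexed cis-reporter assay, HepG2, 24 h exposure. mRNA from reporter units quantified via RT-PCR/CE; DMSO baseline; bidirectional curve fit.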

[9] = molecular target: Retinoic acid receptor alpha (Homo sapiens) (UniProt P10276); assay: ATG_DR5_RAR_CIS: Attagene CIS-FACTORIAL HepG2 Assay for human Retinoic Acid Receptor Alpha (RARE), DR5 submotif (AID 2282934); conditions: HepG2 Attagene cis-factorial RARE DR5 reporter, mRNA; actives raise or lower the signal;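 for AC50: reporter responds to endogenous RAR alpha beta and gamma in HepG2 not RARA alone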
Chain of Retinoic acid receptor alpha (Homo sapiens) (P10276 whole entry, looked up): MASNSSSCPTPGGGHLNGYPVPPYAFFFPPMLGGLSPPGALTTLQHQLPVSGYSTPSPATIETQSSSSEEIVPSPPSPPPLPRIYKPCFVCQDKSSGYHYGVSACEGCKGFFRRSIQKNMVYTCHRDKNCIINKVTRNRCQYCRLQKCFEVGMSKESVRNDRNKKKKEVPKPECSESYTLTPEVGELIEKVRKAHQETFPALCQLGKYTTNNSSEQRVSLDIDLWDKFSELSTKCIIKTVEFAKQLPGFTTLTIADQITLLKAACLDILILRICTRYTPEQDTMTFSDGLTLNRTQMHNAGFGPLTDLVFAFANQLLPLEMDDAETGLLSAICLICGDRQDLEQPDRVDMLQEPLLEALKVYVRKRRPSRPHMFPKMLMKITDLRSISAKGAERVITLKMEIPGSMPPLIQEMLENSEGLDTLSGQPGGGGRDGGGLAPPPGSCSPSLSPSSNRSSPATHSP
Procedure, shortened: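 Endpoint fitted in both directions relative to DMSO as negative control. It reflects DR5 cis-element reporter mRNA induction in transiently transfected HepG2 cells, measured 24 h after dosing through RT-PCR and fluorescent capillary electrophoresis.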

[10] = molecular target: Transcription factor E2F1 (Homo sapiens) (UniProt Q01094); assay: ATG_E2F_CIS: Attagene CIS-FACTORIAL HepG2 Assay for human E2F Transcription Factor 1 (AID 2282935); conditions: HepG2 Attagene cis-reporter, E2F reporter RNA transcripts; actives raise or lower the signal
Chain of Transcription factor E2F1 (Homo sapiens) (Q01094 whole entry, looked up): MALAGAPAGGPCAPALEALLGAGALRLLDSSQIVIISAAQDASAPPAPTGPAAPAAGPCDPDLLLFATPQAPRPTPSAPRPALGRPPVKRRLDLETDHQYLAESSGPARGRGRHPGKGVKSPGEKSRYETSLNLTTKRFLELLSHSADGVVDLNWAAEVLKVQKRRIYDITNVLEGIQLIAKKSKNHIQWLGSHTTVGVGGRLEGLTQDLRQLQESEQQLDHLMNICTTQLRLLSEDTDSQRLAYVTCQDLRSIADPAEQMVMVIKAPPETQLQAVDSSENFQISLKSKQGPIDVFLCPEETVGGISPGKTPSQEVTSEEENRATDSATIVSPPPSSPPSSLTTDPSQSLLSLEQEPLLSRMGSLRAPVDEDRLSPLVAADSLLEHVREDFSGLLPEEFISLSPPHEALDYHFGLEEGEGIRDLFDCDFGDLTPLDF
Procedure, shortened: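 First, HepG2 cells were transfected with reporter transcription units. Next, they were dosed for 24 h. Then RNA was isolated, converted to cDNA, PCR-amplified, FAM-labeled, HpaI-digested and analyzed by capillary electrophoresis.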

[11] = ATG_E_Box_CIS: Attagene CIS-FACTORIAL HepG2 Assay for human Enhancer Box (E-box) (AID 2282936); conditions: HepG2 E-box cis-reporter transcription, actives raise or lower the signal
Procedure, shortened: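 Endogenous transcription factor activity was sensed in human HepG2 liver cells through transfected cis-promoter reporter units. After 24 h of dosing, total RNA was reverse-transcribed and reporter cDNA resolved by capillary electrophoresis.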

[12] = ATG_M_61_CIS: Attagene CIS-FACTORIAL HepG2 Assay for M61 Transcription Factor (Internal Marker) (AID 2282937); conditions: HepG2 Attagene CIS-FACTORIAL M61 internal marker reporter; actives raise or lower the signal
Procedure, shortened: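 Multiplexed reporter mRNA assay, HepG2 human hepatoma cells, 24 h treatment. Signal: FAM-labelled, HpaI-digested RT-PCR fragments by CE. Fit: bidirectional, baseline DMSO.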

[13] = ATG_EGR_CIS: Attagene CIS-FACTORIAL HepG2 Assay for human Early Growth Response 1 (EGR1) (AID 2282938); conditions: HepG2 Attagene CIS-FACTORIAL EGR reporter mRNA; actives raise or lower the signal
Procedure, shortened: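 Multiplexed cis-reporter system in human hepatoma HepG2 cells, transiently transfected. Cells are dosed for 24 h; reporter transcripts are amplified, fluorescently tagged and sized by capillary electrophoresis, with DMSO as negative control.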

[14] = ATG_M_19_CIS: Attagene CIS-FACTORIAL HepG2 Assay for M19 Transcription Factor (Internal Marker) (AID 2282939); conditions: HepG2 Attagene CIS-FACTORIAL M19 internal marker reporter; actives raise or lower the signal
Procedure, shortened: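 Signals come from fluorescence of labelled reporter-specific PCR fragments resolved by capillary electrophoresis, following 24 h treatment of HepG2 cells transfected with cis-promoter reporter units; activity was fitted in both directions relative to DMSO.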

[15] = ATG_ERE_CIS: Attagene CIS-FACTORIAL HepG2 Assay for Estrogen Response Element (ERE) (AID 2282940); conditions: HepG2 ERE cis-reporter, Attagene RNA transcript; actives raise or lower the signal
Procedure, shortened: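 Fluorescence of capillary-separated, FAM-labelled reporter cDNA fragments indicates reporter mRNA levels in HepG2 cells exposed to chemicals for 24 h. Transient transfection with cis-regulated units; data fitted in both directions against DMSO.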

## Oc1c(Br)cc(Br)cc1Br
[1]
  outcome: inactive
[2]
  outcome: inactive
[3]
  outcome: inactive
[4]
  outcome: inactive
[5]
  AC50: 49.5 µM (active)
[6]
  AC50: 27.7 µM (active)
[7]
  outcome: inactive
[8]
  AC50: 126 µM (active)
[9]
  outcome: inactive
[10]
  outcome: inactive
[11]
  AC50: 30.4 µM (active)
[12]
  outcome: inactive
[13]
  AC50: 31.9 µM (active)
[14]
  outcome: inactive

## CCCCCCCCCCCCCCC(Br)C(=O)O (stereo not drawn)
[1]
  outcome: inactive
[2]
  AC50: 179 µM (active)
[3]
  outcome: inactive
[4]
  AC50: 27.4 µM (active)
[5]
  outcome: inactive
[6]
  AC50: 173 µM (active)
[7]
  AC50: 100 µM (active)
[8]
  outcome: inactive
[9]
  AC50: 26.9 µM (active)
[10]
  AC50: 108 µM (active)
[11]
  outcome: inactive
[12]
  AC50: 183 µM (active)
[13]
  AC50: 146 µM (active)
[14]
  AC50: 183 µM (active)

## COC(=O)c1cc(Oc2ccc(Cl)cc2Cl)ccc1[N+](=O)[O-]
[1]
  outcome: inactive
[2]
  outcome: inactive
[3]
  outcome: inactive
[4]
  outcome: inactive
[5]
  AC50: 17 µM (active)
[6]
  outcome: inactive
[7]
  outcome: inactive
[8]
  AC50: 64.1 µM (active)
[9]
  outcome: inactive
[10]
  outcome: inactive
[11]
  outcome: inactive
[12]
  outcome: inactive
[13]
  AC50: 27.2 µM (active)
[14]
  outcome: inactive
[15]
  AC50: 39.1 µM (active)

## CCOC(=O)C(SP(=S)(OC)OC)c1ccccc1 (stereo not drawn)
[1]
  outcome: inactive
[2]
  outcome: inactive
[3]
  outcome: inactive
[4]
  outcome: inactive
[5]
  outcome: inactive
[6]
  outcome: inactive
[7]
  outcome: inactive
[8]
  outcome: inactive
[9]
  outcome: inactive
[10]
  outcome: inactive
[11]
  outcome: inactive
[12]
  outcome: inactive
[13]
  outcome: inactive
[14]
  outcome: inactive

## CCOP(=S)(OCC)OP(=S)(OCC)OCC
[1]
  outcome: inactive
[2]
  outcome: inactive
[3]
  outcome: inactive
[4]
  AC50: 29.5 µM (active)
[5]
  outcome: inactive
[6]
  outcome: inactive
[7]
  outcome: inactive
[8]
  outcome: inactive
[9]
  outcome: inactive
[10]
  outcome: inactive
[11]
  outcome: inactive
[12]
  outcome: inactive
[13]
  outcome: inactive
[14]
  outcome: inactive

## CCCCOP(=O)(CCCC)OCCCC
[1]
  outcome: inactive
[2]
  outcome: inactive
[3]
  outcome: inactive
[4]
  outcome: inactive
[5]
  outcome: inactive
[6]
  outcome: inactive
[7]
  outcome: inactive
[8]
  outcome: inactive
[9]
  outcome: inactive
[10]
  outcome: inactive
[11]
  outcome: inactive
[12]
  outcome: inactive
[13]
  outcome: inactive
[14]
  outcome: inactive

## CN(C)CCN(C)C
[1]
  outcome: inactive
[2]
  outcome: inactive
[3]
  outcome: inactive
[4]
  outcome: inactive
[5]
  outcome: inactive
[6]
  outcome: inactive
[7]
  outcome: inactive
[8]
  outcome: inactive
[9]
  outcome: inactive
[10]
  outcome: inactive
[11]
  outcome: inactive
[12]
  outcome: inactive
[13]
  outcome: inactive
[14]
  outcome: inactive

## CC(O)(CS(=O)(=O)c1ccc(F)cc1)C(=O)Nc1ccc(C#N)c(C(F)(F)F)c1 (stereo not drawn)
[1]
  outcome: inactive
[2]
  outcome: inactive
[3]
  outcome: inactive
[4]
  outcome: inactive
[5]
  outcome: inactive
[6]
  outcome: inactive
[7]
  outcome: inactive
[8]
  AC50: 98.5 µM (active)
[9]
  outcome: inactive
[10]
  outcome: inactive
[11]
  outcome: inactive
[12]
  outcome: inactive
[13]
  outcome: inactive
[14]
  outcome: inactive
[15]
  outcome: inactive

## C=CC(Cl)CCl (stereo not drawn)
[1]
  outcome: inactive
[2]
  outcome: inactive
[3]
  outcome: inactive
[4]
  outcome: inactive
[5]
  outcome: inactive
[6]
  outcome: inactive
[7]
  outcome: inactive
[8]
  outcome: inactive
[9]
  outcome: inactive
[10]
  outcome: inactive
[11]
  outcome: inactive
[12]
  outcome: inactive
[13]
  outcome: inactive
[14]
  outcome: inactive
